# Out of some 410,000 compounds screened, about 6,400 (1.6%) were called active. About 20% were inconclusive and are not listed. Calls follow the shape of the dose curve; as a rule, active = well fitted inhibition curve with a large enough effect; inconclusive = small, poorly fitted or top-dose-only effect; inactive = no such curve, though single readings can be large or run the other way. The entries come from a sample that favours actives as a whole. Entries that show only a call come without a potency.
# Biological target: Glucagon-like peptide 1 receptor (Homo sapiens) (UniProt P43220)
# Sequence (P43220 whole entry, looked up): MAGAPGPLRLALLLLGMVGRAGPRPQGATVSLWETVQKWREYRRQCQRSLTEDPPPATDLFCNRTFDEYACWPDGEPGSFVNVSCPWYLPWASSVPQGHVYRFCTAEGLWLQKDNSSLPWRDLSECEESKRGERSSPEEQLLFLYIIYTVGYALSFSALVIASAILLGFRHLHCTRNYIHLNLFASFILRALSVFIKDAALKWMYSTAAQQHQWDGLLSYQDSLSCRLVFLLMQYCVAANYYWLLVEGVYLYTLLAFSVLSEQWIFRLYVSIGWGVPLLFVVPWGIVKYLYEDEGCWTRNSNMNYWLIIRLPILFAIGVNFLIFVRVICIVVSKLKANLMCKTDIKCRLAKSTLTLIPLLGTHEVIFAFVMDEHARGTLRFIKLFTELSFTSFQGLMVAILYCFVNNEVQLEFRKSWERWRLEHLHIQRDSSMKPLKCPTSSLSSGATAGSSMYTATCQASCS
# Experiment: qHTS of GLP-1 Receptor Inverse Agonists (Inhibition Mode); also: nearly all actives have a fitted effect of over 55% in size
# Conditions: HEK293 GLP-1R CRE-luciferase, luminescence, 24 h; series mostly up to 38.3 µM
# Description: The overall goal of this project was to develop a novel assay for discovering small molecule ligands for class B1 G protein-coupled receptors (GPCRs). Very few agonists (or inverse agonists in inhibition mode) with generally weak activity for this entire group of physiologically important receptors are known to date. To establish proof-of-principle that this critical bottleneck can be overcome with a suitable screening approach, our studies focused on the class B1 receptor for glucagon-like peptide-1 (GLP-1R), a potential therapeutic target for diabetes and neurodegenerative disease. The assay was developed using a cell-based functional readout. Toward this goal, stably transfected HEK293 cell clones were established that co-express (i) a cAMP-responsive luciferase reporter gene, and (ii) constitutively active GLP-1R that upon ligand interaction inhibit (inverse agonists) the luciferase activity. In addition, two control cell lines were developed: (i) one that express only the cAMP-responsive reporter gene to enable initial exclusion of GLP-1R independent effects of candidate probes; and (ii) one with the reported gene cloned with another constitutively active orphan receptor GPR119 to enable exclusion of GLP-1R independent inhibitor effects of candidate inverse agonists. To that end, this assay was optimized for 1536-well format and screened against the MLSMR. […] NIH Molecular Libraries Probe Production Network [MLPCN] NIH Chemical Genomics Center [NCGC] Grant: NS064851 PI Name: Martin Beinborn, Tufts Medical Center
# Six ul of cell suspension (200 cells/uL in DMEM + 10% Nu serum + 1% pen-strep) is dispensed in a white solid 1536-well plate. The plates are incubated for 12 hours at 37 deg C at 5% CO2 followed by addition of 23 nL compounds. After 24 hr incubation at 37 deg C and 5% CO2, 3 uL of luciferase assay detection reagent is added. A luminescence read is obtained on the PerkinElmer Viewlux after 12 min incubation at room temperature.
# Potency is read from the fitted curve at half-maximal effect.
row,SMILES,Potency
1,COc1ccc(NC(=O)c2cn(CCC#N)nc2-c2ccc([N+](=O)[O-])cc2)cc1,inactive
2,CCN1C(=O)NC(=O)C2(CCCC2)C1=O,inactive
3,Cc1nc2ccc(N3CCN(C)CC3)cc2nc1C,inactive
4,O=C(C1CCN(S(=O)(=O)c2ccc(Br)s2)CC1)N1CCN(c2ccccc2)CC1,inactive
5,O=C1C2CCN(CC2)C1(CO)CO,inactive
6,CC(=O)NCC1=C(c2ccc3ccccc3c2)C[C@@H]2CC[C@H]1N2Cc1ccco1,inactive
7,CCC1(CC(C)c2ccccc2)C(=O)NC(=O)NC1=O (stereo not given),inactive
8,C[C@]12CCC3C(CC[C@H]4[C@H](O)[C@H](O)CC[C@]34C)C1CC[C@@H]2O (stereo not given in full),inactive
9,Cc1ccc(CN2CCCC(C(=O)c3ccc4c(c3)OCO4)C2)cc1C (stereo not given),11.2 µM (active)
10,CCOC(=O)[C@]12Cc3ccccc3[C@H]1N(C1CCCCC1)C(=O)c1cc(OC)ccc12,5.62 µM (active)
11,CCn1cc(CN2CCCC(C(=O)c3cccc(C(F)(F)F)c3)C2)cn1 (stereo not given),inactive
12,COc1cc(-n2c(=S)[nH]c3ccc(C)cc3c2=O)c(Cl)cc1Cl,12.6 µM (active)
13,CC12CCC3C(CCC4CC(=O)CCC43C)C1CC(=NO)C2=O (stereo not given),inactive
14,COc1ccc(NC(=O)N2Cc3ccccc3-n3nncc3C2)cc1,inactive
15,COC(=O)C1=C(c2ccccc2OCc2ccccc2)C[C@@H]2CC[C@H]1N2C(=O)NCc1ccc(OC)cc1,inactive
16,CC1=C(C(=O)Nc2ccccc2)S(=O)(=O)CCO1,10 µM (active)
17,COC(=O)C1=C(c2ccc(OCc3ccccc3)cc2)C[C@@H]2CC[C@H]1N2C(=O)NCc1cccc(F)c1,4.47 µM (active)
18,CC1CC=CCC12C(=O)NC(=S)NC2=O (stereo not given),inactive
19,O=C1NC(=O)C(Cc2ccccc2)C(=O)N1,inactive
20,COC(=O)C1=C(c2cccc(OCc3ccccc3)c2)C[C@@H]2CC[C@H]1N2C(=O)NCc1ccc(Br)cc1,12.6 µM (active)
21,CCC(C)(O)C(=O)OC1C(=O)OC2CC3C(C)=CC(=O)C(O)C3(C)C3C4(O)OCC23C1C(C)C4O (stereo not given),inactive
22,C[C@H]1CN([C@@H](C)CO)C(=O)CCCn2nncc2CO[C@H]1CN(C)C(=O)Oc1cccc2ccccc12,inactive
23,c1ccc(N2Cc3ccccc3-n3nncc3C2)nc1,inactive
24,Clc1ccc(Cl)c(Oc2ccc(Oc3nc(Cl)ccc3Cl)cc2)n1,inactive
25,CC1C(=O)OC2CCN3CC=C(COC(=O)C(C)(O)C1(C)O)C23 (stereo not given),inactive
26,COC(=O)C1=C(c2ccc(F)cc2OCc2ccccc2)C[C@@H]2CC[C@H]1N2C(=O)NCc1ccc(Cl)cc1,inactive
27,CC(=O)Nc1cc(-c2cccc(CO)c2)cn2c(-c3cccc(C(F)(F)F)c3)cnc12,inactive

row,SMILES,Potency
1,CC1([N+](=O)[O-])COP(=O)(Nc2ccc(F)cc2)OC1 (stereo not given),inactive
2,COC(=O)C[C@H]1CC[C@H]2NC[C@@H](O)COC[C@@H]2O1,inactive
3,O=C(CCN1CCCCC1)NCC(=O)Nc1ccc(Br)cc1C(=O)c1ccccc1,inactive
4,O=C1NC(=O)C(CCOc2ccccc2)(CCc2ccccc2)C(=O)N1,inactive
5,COC1=CC=C2[C@H]3Cc4ccc(OC)c5c4[C@@]2(CCN3C)C1O5 (stereo not given in full),inactive
6,COc1ccc2c(c1)NP(=S)(c1ccccc1)N2 (stereo not given),inactive
7,CC1=C(C(=O)Nc2ccccc2)SCCO1,inactive
8,CCOC(=O)C1(Cc2ccc(Cl)cc2)CCN(C(C)CCn2cccn2)CC1 (stereo not given),7.94 µM [GLP-1R form is constitutively active] (active)
9,C[C@]12CCCCC1=CC(=O)C1C2CC[C@@]2(C)C1C[C@@H](F)[C@@H]2O (stereo not given in full),inactive
10,CCOc1ccc(CC(=O)NCCc2csc3nc(-c4ccccc4F)nn23)cc1,inactive
11,O=c1c2ccccc2nc(/C=C/c2ccco2)n1-c1ccccc1O,11.2 µM (active)
12,O=c1c2ccccc2[nH]c(=S)n1-c1cccc(Cl)c1,inactive
13,Cc1ccsc1C(=O)C1CCCN(Cc2ccc(O)cc2)C1 (stereo not given),inactive
14,COc1cccc(-c2nc3ccc(N4CCN(C)CC4)cc3[nH]2)c1,1.12 µM (active)
15,O=C1C2(Cl)C3(Cl)C4(Cl)C(Cl)(Cl)C5(Cl)C3(Cl)C1(Cl)C5(Cl)C24Cl (stereo not given),4.47 µM (active)
16,CC1CCCN1CCC(C(N)=O)(c1ccccc1)c1ccccc1 (stereo not given),inactive
17,Cc1ccc(OC(=O)N(C)C[C@@H]2OCc3cnnn3CCCC(=O)N([C@H](C)CO)C[C@@H]2C)cc1,inactive
18,O=c1c2ccccc2nc(/C=C/c2ccc(F)cc2)n1-c1ccccc1O,inactive
19,O=C(COC(=O)c1ccccc1)Nc1ccc(Cl)cc1C(=O)c1ccccc1,inactive
20,CC=C(C)C(=O)OC1CCN2CC=C(COC(=O)C(O)(C(C)OC)C(C)(C)O)C12 (stereo not given),inactive
21,O=c1c2ccccc2nc(CBr)n1-c1ccc(Cl)cc1,inactive
22,COc1ccc(C2CC(c3cccs3)=NN2c2nc(C)c(C(C)=O)s2)cc1OC (stereo not given),inactive
23,COC(=O)C1=C(c2ccc(OCc3ccccc3)cc2)C[C@@H]2CC[C@H]1N2C(=O)NCc1ccc(Cl)cc1,inactive
24,CCC(=O)OC(Cc1ccccc1)(c1ccccc1)C(C)CN(C)C (stereo not given),inactive
25,CCCCOc1ccc(C(=O)N2CC(=O)Nc3ccc(Br)cc3C2c2ccc(F)cc2)cc1 (stereo not given),10 µM [GLP-1R form is constitutively active] (active)
26,CC(=O)c1ccc(-c2ccc(Cn3c(C)nc4cc(N)c(C)nc43)cc2)cc1,inactive
27,CC1CNCCN1c1ccc(Cl)cc1 (stereo not given),inactive

row,SMILES,Potency
1,CCOC(=O)CNC(=O)N1Cc2cc(N3CCCCC3)ccc2-n2nncc2C1,inactive
2,Oc1ccc2c3c1OC1[C@H](O)CC[C@@]4(O)[C@@H](C2)N(CC2CC2)CC[C@]314 (stereo not given in full),inactive
3,O=C(NC1CCCCC1)N1Cc2cc(N3CCCCC3)ccc2-n2nncc2C1,inactive
4,CC12CCC(O)CC1CCC1C2CCC2(C)C(C(=O)CC(O)C(F)(F)F)CCC12 (stereo not given),inactive
5,COc1cccc(C(=O)Nc2ccc(-c3cc(C(F)(F)F)nn3-c3ccccc3)cc2)c1,7.94 µM [GLP-1R form is constitutively active] (active)
6,COC1C(O)C(C)OC(OC2CCC3(C=O)C(CCC4C3CCC3(C)C(C5=CC(=O)OC5)CCC43O)C2)C1O (stereo not given),inactive
7,COc1cc(C(=O)N2Cc3ccc(Br)cc3-n3nncc3C2)cc(OC)c1OC,inactive
8,C=C(C)C1(CCCC)C(=O)NC(=S)NC1=O,inactive
9,COc1ccc(-c2nn(CCC#N)cc2C(=O)Nc2ccc(C(C)=O)cc2)cc1,inactive
10,C[C@H]1CN([C@@H](C)CO)C(=O)CCCn2nncc2CO[C@H]1CN(C)C(=O)Oc1ccccc1,inactive
11,CCOC(=O)c1cccc(C2=C(CNC(=O)c3ccncc3)[C@H]3CC[C@@H](C2)N3Cc2ccccc2)c1,inactive
12,COC(=O)CN(CCCl)P1(=O)OCCCN1CCCl (stereo not given),inactive
13,COC(=O)C1=C(c2ccc(-c3ccccc3)c(F)c2)C[C@@H]2CC[C@H]1N2C(=O)NCc1ccc(F)cc1,inactive
14,O=Cc1cn(Cc2ccc(F)cc2Cl)c2ccccc12,10 µM (active)
15,O=P(OC1=CCCCC1)(c1ccccc1)c1ccccc1,inactive
16,S=C(NCCc1ccccc1)N1Cc2cc(N3CCOCC3)ccc2-n2nncc2C1,inactive
17,COc1ccc(C(=O)C2CCCN(Cc3ccc(C)s3)C2)cc1OC (stereo not given),inactive
18,Cn1cc(/C=C/c2nc3ccccc3c(=O)n2-c2ccccc2)c2ccccc21,inactive
19,Cc1ccc(S(=O)(=O)N(C)c2ccc(C(=O)NCC3(N(C)C)CCCCC3)cc2)cc1,3.16 µM [GLP-1R form is constitutively active] (active)
20,O=C(CN1CCCCC1)Nc1ccc(Br)cc1C(=O)c1ccccc1Cl,10 µM [GLP-1R form is constitutively active] (active)
21,CC(=O)C1(O)CCC2C3CCC4=C(Cl)C(=O)CCC4(C)C3CCC21C (stereo not given),inactive
22,CC(=CCOc1ccc2ccc(=O)oc2c1)C1=CC(=O)C(C)(C)O1,2.24 µM (active)
23,COc1ccc(C2C=C(C)Oc3c2c(=O)oc2ccccc32)cc1OC (stereo not given),inactive
24,O=C1NCN(c2ccccc2)C12CCN(C(c1cccs1)c1nnnn1C1CCCCC1)CC2 (stereo not given),inactive
25,CC(C)CN1Cc2cc(N3CCCCC3)ccc2-n2nncc2C1,inactive
26,CSCCC(c1nnnn1C(C)(C)C)N1CCC(n2c(=O)[nH]c3ccccc32)CC1 (stereo not given),inactive

# Reference: PubChem BioAssay AID624417 (National Center for Advancing Translational Sciences (NCATS), 2012)
